Assay [1] is described as follows: ATG_ERE_CIS: Attagene CIS-FACTORIAL HepG2 Assay for Estrogen Response Element (ERE) (AID 2282940; active means hit-call score of the fitted dose curve at least 0.9, where 1 is the maximum; inactive means score below 0.9). To be noted: HepG2 ERE cis-reporter, Attagene RNA transcript; actives raise or lower the signal. Put shortly: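 Cells used were human hepatoma HepG2, transfected with multiple reporter transcription units under cis-regulatory promoters. Reporter mRNA, read 24 h post-dosing via fluorescent RT-PCR products on capillary electrophoresis, was fitted bidirectionally relative to DMSO.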

Assay [2] addresses Estrogen receptor (Homo sapiens) (UniProt P03372). In words: ATG_ERa_TRANS: Attagene TRANS-FACTORIAL HepG2 Assay for human Estrogen Receptor alpha (ERa) (AID 2282970). To be noted: HepG2 Attagene TRANS ERa GAL4 reporter, mRNA. The procedure, abridged:
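HepG2 cells transiently transfected with multiplexed GAL4-UAS reporter units read out chimeric NR-Gal4 activity. After 24 h compound exposure, reporter mRNA was quantified by RT-PCR, 6-FAM labeling, HpaI digestion and capillary electrophoresis, relative to DMSO.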

Assay [3] addresses Bile acid receptor (Homo sapiens) (UniProt Q96RI1). In words: ATG_FXR_TRANS: Attagene TRANS-FACTORIAL HepG2 Assay for Farnesoid X Receptor (FXR) (AID 2282979).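 Further: hits raise reporter mRNA above DMSO so AC50 marks FXR activation.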 Conditions: HepG2 Attagene TRANS FXR-GAL4 reporter transcription. Put shortly: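 HepG2 cells were transiently transfected with GAL4-UAS reporters driven by chimeric NR-Gal4 proteins and dosed for 24 h. Reporter mRNA was quantified by RT-PCR, fluorescent labelling, HpaI digestion and capillary electrophoresis, with gain of signal scored versus DMSO.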

Assay [4] concerns the target human Thyroid Receptor alpha (THRa1), THRA (gene 7067) (UniProt P10827). Briefly: ATG_THRa1_TRANS: Attagene TRANS-FACTORIAL HepG2 Assay for human Thyroid Receptor alpha (THRa1) (AID 2283014). The procedure, abridged: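 HepG2 cells transiently transfected with chimeric NR-Gal4 and GAL4-UAS reporter units, dosed 24 h. Reporter mRNA quantified by RT-PCR, fluorescent labeling, HpaI digestion and capillary electrophoresis; gain-of-signal fit versus DMSO.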

Assay [5] has as its target Steroid hormone receptor ERR1 (Homo sapiens) (UniProt P11474). In words: ATG_ERRa_TRANS: Attagene TRANS-FACTORIAL HepG2 Assay for human Estrogen-Related Receptor alpha (ERRa) (AID 2282971). Conditions: HepG2 Attagene TRANS reporter, ERRa transactivation. The procedure, abridged:
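HepG2 cells transiently transfected with GAL4-UAS reporter units and chimeric NR-Gal4 constructs; after 24 hour compound incubation, reporter mRNA quantified by RT-PCR, fluorescent labelling and capillary electrophoresis, gain of signal versus DMSO.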

The target of assay [6] is Estrogen-related receptor gamma (Homo sapiens) (UniProt P62508). In words: ATG_ERRg_TRANS: Attagene TRANS-FACTORIAL HepG2 Assay for human Estrogen-Related Receptor gamma (ERRg) (AID 2282977).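 Further: hits increase reporter signal over DMSO so potencies reflect activators.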 To be noted: HepG2 Attagene TRANS reporter, ERRg transactivation. Put shortly:
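Transfect HepG2 with multiple GAL4-UAS reporter transcription units; dose chemicals 24 h; isolate RNA, reverse-transcribe with oligo(dT), PCR-amplify, label with 6-FAM, digest with HpaI; size fragments by capillary electrophoresis. DMSO serves as negative control.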

Assay [7] has as its target Estrogen receptor beta (Homo sapiens) (UniProt Q92731). In words: OT_ER_ERbERb_0480: Odyssey Thera (OT) 8-hour HEK293T Protein-Complementation Assay for Estrogen Receptor-beta/-beta Homodimer (AID 2283357). The procedure, abridged:
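Readout: increase in mean fluorescence intensity (nucleus for agonists; nucleus plus cytoplasm for antagonists) relative to DMSO, from a reporter-fragment complementation of human ER-beta LBD homodimer in HEK293T cells dosed 8 hours.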

The target is the same in assay [8]. In words: OT_ER_ERbERb_1440: Odyssey Thera (OT) 24-hour HEK293T Protein-Complementation Assay for Estrogen Receptor-beta/-beta Homodimer (AID 2283380).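 Further: fluorescence gain from ER beta LBD homodimer complementation read by laser scanning cytometry; scored as signal increase over DMSO baseline for both agonists and antagonists.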 The procedure, abridged:
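HEK293T cells stably expressing human ER-beta LBD (aa 310-547) PCA homodimer pair, dosed 24 h; formaldehyde-fixed, Draq5-stained. Readout: increase in nuclear (agonist) or nuclear plus cytoplasmic (antagonist) fluorescence intensity versus DMSO, gain-of-signal fitting.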

Assay [9] has as its target Retinoic acid receptor RXR-alpha (Homo sapiens) (UniProt P19793). In words: OT_NURR1_NURR1RXRa_0480: Odyssey Thera (OT) 8-hour HEK293T Protein Complementation Assay for Nurr1/retinoid X receptor (RXR) (AID 2283385). The procedure, abridged: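 8 h compound exposure, HEK293T; Nurr1/RXRα fragment complementation; fluorescence intensity; positive fitting direction vs DMSO baseline.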

For assay [10] the target is unchanged. Briefly: OT_NURR1_NURR1RXRa_1440: Odyssey Thera (OT) 24-hour HEK293T Protein Complementation Assay for Nurr1/retinoid X receptor (RXR) (AID 2283386). The procedure, abridged:
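Interaction of Nurr1 with RXRα brings fused reporter fragments together in human HEK293T cells, restoring a functional reporter. Fluorescence intensity is measured 24 h after chemical treatment, and values are analysed in the positive direction against DMSO.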

Assay [11] can be described thus: ACEA_AR_agonist_AUC_viability: ACEA Biosciences xCELLigence Real-Time Cell Analysis on Androgen Receptor Agonism for Viability (AID 2283775). Put shortly: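 Real-time impedance tracking of 22Rv1 growth, readings every 5 min for 5 h then hourly; area-under-curve viability endpoint at 80 hours, relative to DMSO. Compounds at eight concentrations, 1:4 steps, top 100 uM, n = 2.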

Assay [12] in a line: ACEA_AR_antagonist_AUC_viability: ACEA Biosciences xCELLigence Real-Time Cell Analysis on Androgen Receptor Antagonism for Viability (AID 2283776).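 Further: 22Rv1 human prostate cancer cells growing on impedance electrode plates; hits lower the growth signal relative to DMSO meaning cytotoxicity.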 The procedure, abridged: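 Real-time electrical impedance tracks 22Rv1 proliferation after continuous compound exposure (top 100 uM final, 1:4 steps, 8 concentrations). The 80 h area-under-curve serves as the cytotoxicity readout relative to DMSO.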

Assay [13] is described as follows: CCTE_Harrill_HTTr_Apoptosis_MCF7: CCTE's 6-hour Apoptosis Assessment for the High-Throughput Transcriptomics (HTTr) Platform, in MCF-7 cells cultured in DMEM + 10% fetal bovine serum, Harrill Lab (AID 2284011; active means hit-call score of the fitted dose curve at least 0.9, where 1 is the maximum; inactive means score below 0.9). The procedure, abridged: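 MCF-7 cells in DMEM + 10% FBS exposed 6 h to chemicals over an eight-point dilution series. Caspase-3/7 activation imaged by high-content CellEvent Green staining; fitted bidirectionally versus DMSO.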

Assay [14] is described as follows: CCTE_Harrill_HTTr_CellCount_MCF7: CCTE's Cell Proliferation Assessment for the High-Throughput Transcriptomics (HTTr) Platform, Harrill Lab (AID 2284012).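 Further: cells exposed to compound for six hours; intended direction is loss of nuclei count meaning fewer cells.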 The procedure, abridged: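 Chemicals in eight-point dilution series are added to MCF-7 cells for six hours, nuclei are stained with Hoechst and imaged, and per-well nuclei counts are fitted in both directions relative to DMSO controls.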

A short description of assay [15]: BSK_3C_uPAR: BioMAP Diversity Plus: 3C Assay for Urokinase-type plasminogen activator receptor (uPAR) Biomarker Activity (AID 2282998; active means hit-call score of the fitted dose curve at least 0.9, where 1 is the maximum; inactive means score below 0.9). Conditions: BioMAP 3C HUVEC, uPAR biomarker ELISA; actives raise or lower the signal. Put shortly: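 Dose primary human umbilical vein endothelial cells, incubate 24 h, measure cell-surface uPAR by ELISA, then fit the signal in both directions against the DMSO negative control.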
In general terms: ELISA stands for enzyme-linked immunosorbent assay.

The nature of assay [16]: BSK_4H_Eotaxin3: BioMAP Diversity Plus: 4H Assay for Eotaxin 3 Biomarker Activity (AID 2283000; active means hit-call score of the fitted dose curve at least 0.9, where 1 is the maximum; inactive means score below 0.9;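 on outcome: CCL26 protein level quantified by ELISA in parallel with SRB cytotoxicity check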). To be noted: primary human endothelial cells (HUVEC); actives raise or lower the signal. Put shortly: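 Eotaxin-3 (CCL26) levels were measured by ELISA in HUVEC primary cultures 24 h post-dosing. Gain or loss of signal was fitted in both directions, with DMSO serving as baseline and negative control.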

Read-out in assay [17]: Intercellular Adhesion Molecule 1 (ICAM1), ICAM1 (gene 3383)
Briefly: BSK_3C_ICAM1: BioMAP Diversity Plus: 3C Assay for Intercellular Adhesion Molecule 1 (ICAM1) Biomarker Activity (AID 2283003; active means hit-call score of the fitted dose curve at least 0.9, where 1 is the maximum; inactive means score below 0.9). To be noted: primary human endothelial cells (HUVEC); actives raise or lower the signal. The procedure, abridged: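 ICAM-1 levels measured by ELISA after HUVEC cultures in the 3C system had been dosed for 24 h. Gain or loss of signal relative to DMSO was fitted in both directions.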

Read-out in assay [18]: Monocyte Chemoattractant Protein-1 (MCP1), CCL2 (gene 6347)
In words: BSK_4H_MCP1: BioMAP Diversity Plus: 4H Assay for Monocyte Chemoattractant Protein-1 (MCP1) Biomarker Activity (AID 2283018; active means hit-call score of the fitted dose curve at least 0.9, where 1 is the maximum; inactive means score below 0.9). Conditions: primary human endothelial cells (HUVEC); actives raise or lower the signal. Put shortly: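 ELISA read-out of MCP-1 from human vascular endothelial primary cells taken at 24 hours after compound exposure. Activity was fitted in both directions relative to DMSO, which served as negative control.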

Read-out in assay [19]: Thrombomodulin, THBD (gene 7056)
In words: BSK_CASM3C_Thrombomodulin: BioMAP Diversity Plus: CASM3C Assay for Thrombomodulin Biomarker Activity (AID 2283051; active means hit-call score of the fitted dose curve at least 0.9, where 1 is the maximum; inactive means score below 0.9;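 further: thrombomodulin protein level measured by ELISA 24 h after dosing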). To be noted: primary human coronary artery smooth muscle cells; actives raise or lower the signal.

For assay [20], the target named is Peroxisome proliferator-activated receptor gamma (Homo sapiens) (UniProt P37231). In words: OT_PPARg_PPARgSRC1_1440: Odyssey Thera (OT) 24-hour Protein-Complementation Assay for Peroxisome Proliferator-activated Receptor Gamma/ SRC-1 Co-activator (AID 2283388). The procedure, abridged:
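HEK293T transiently transfected with PPARg/SRC-1 split-Venus YFP fusions 48 h before dosing, then treated 24 h at 37C. Fixed cells imaged; nuclear/cytoplasmic 488 nm fluorescence ratio, gain of signal versus DMSO.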

Inconclusive results are not listed. Active and inactive are the calls of the source. How the source made its calls, unless noted: active means hit-call score of the fitted dose curve at least 0.9, where 1 is the maximum; inconclusive means response in the unintended direction; inactive means score below 0.9.

Experimental findings from PubChem BioAssay (EPA / NIEHS) are described below.

Sequence of human Thyroid Receptor alpha (THRa1), THRA (gene 7067) (P10827 whole entry, looked up, the tested form may be a part): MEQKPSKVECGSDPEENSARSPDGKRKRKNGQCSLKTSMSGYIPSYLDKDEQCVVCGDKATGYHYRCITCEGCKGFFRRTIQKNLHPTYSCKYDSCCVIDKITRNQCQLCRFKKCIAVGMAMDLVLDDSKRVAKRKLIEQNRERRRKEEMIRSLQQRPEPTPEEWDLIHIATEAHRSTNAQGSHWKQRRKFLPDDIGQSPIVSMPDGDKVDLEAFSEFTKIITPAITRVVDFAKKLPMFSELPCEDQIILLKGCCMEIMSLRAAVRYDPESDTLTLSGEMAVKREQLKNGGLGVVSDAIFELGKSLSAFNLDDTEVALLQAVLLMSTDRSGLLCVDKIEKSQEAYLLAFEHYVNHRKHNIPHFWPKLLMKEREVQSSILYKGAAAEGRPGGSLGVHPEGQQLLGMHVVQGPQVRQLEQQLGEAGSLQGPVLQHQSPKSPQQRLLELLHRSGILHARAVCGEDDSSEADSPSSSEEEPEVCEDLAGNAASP
Sequence of Bile acid receptor (Homo sapiens) (Q96RI1 whole entry, looked up, the tested form may be a part): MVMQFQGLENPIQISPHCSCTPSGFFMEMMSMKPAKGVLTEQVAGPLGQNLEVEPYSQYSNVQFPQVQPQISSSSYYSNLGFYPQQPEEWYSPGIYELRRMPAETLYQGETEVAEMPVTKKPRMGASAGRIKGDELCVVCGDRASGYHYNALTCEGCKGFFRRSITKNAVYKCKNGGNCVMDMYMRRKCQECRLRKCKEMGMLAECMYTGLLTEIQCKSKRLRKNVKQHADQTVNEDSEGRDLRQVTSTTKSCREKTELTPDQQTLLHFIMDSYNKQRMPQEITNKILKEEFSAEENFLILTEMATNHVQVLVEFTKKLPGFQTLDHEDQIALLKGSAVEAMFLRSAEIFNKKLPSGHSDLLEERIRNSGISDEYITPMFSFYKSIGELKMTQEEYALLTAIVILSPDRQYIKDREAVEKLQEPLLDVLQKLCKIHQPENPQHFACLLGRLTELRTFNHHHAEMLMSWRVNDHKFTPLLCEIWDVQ
Sequence of Estrogen receptor (Homo sapiens) (P03372 whole entry, looked up, the tested form may be a part): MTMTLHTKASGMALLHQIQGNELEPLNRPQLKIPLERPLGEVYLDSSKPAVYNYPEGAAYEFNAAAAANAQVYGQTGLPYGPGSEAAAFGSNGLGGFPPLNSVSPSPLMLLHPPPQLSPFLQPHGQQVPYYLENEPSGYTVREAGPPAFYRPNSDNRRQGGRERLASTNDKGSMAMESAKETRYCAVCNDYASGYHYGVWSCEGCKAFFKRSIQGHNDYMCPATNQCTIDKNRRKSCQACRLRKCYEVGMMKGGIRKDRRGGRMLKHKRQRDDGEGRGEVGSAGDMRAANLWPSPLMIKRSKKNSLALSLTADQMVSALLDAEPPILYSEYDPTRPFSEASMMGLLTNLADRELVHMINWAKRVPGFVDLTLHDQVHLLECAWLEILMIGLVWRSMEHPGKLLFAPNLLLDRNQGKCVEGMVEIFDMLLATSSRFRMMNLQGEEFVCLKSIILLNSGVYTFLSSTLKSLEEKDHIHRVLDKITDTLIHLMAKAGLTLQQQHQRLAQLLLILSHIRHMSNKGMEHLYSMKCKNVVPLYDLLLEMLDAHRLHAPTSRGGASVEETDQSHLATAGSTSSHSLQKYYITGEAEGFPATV
Sequence of Peroxisome proliferator-activated receptor gamma (Homo sapiens) (P37231 whole entry, looked up, the tested form may be a part): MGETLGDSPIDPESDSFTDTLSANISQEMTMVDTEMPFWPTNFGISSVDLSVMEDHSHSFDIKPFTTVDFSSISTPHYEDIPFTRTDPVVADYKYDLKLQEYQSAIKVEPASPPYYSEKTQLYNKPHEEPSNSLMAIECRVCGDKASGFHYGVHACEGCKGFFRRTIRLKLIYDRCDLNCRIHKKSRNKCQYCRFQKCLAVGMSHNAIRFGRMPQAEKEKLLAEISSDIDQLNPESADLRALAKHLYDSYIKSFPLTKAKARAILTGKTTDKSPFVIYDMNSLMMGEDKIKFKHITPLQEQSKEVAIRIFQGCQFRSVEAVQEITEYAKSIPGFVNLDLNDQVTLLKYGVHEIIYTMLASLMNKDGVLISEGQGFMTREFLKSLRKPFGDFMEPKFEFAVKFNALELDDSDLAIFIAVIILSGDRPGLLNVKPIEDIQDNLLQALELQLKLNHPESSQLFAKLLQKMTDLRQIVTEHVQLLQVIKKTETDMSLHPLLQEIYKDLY
Sequence of Estrogen receptor beta (Homo sapiens) (Q92731 whole entry, looked up, the tested form may be a part): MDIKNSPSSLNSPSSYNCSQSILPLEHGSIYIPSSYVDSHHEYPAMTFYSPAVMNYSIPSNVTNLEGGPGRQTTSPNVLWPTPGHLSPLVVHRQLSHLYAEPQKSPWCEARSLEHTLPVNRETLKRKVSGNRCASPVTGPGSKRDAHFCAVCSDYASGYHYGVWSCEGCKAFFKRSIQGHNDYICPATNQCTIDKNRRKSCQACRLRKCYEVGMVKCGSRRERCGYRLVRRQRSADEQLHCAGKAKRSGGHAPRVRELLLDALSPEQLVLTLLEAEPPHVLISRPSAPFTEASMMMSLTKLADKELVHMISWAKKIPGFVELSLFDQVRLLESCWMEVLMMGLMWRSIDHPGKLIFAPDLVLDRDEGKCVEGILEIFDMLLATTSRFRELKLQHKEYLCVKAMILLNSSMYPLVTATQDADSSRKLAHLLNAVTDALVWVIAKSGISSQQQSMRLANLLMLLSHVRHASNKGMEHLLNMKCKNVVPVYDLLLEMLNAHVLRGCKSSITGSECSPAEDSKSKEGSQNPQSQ
Sequence of Retinoic acid receptor RXR-alpha (Homo sapiens) (P19793 whole entry, looked up, the tested form may be a part): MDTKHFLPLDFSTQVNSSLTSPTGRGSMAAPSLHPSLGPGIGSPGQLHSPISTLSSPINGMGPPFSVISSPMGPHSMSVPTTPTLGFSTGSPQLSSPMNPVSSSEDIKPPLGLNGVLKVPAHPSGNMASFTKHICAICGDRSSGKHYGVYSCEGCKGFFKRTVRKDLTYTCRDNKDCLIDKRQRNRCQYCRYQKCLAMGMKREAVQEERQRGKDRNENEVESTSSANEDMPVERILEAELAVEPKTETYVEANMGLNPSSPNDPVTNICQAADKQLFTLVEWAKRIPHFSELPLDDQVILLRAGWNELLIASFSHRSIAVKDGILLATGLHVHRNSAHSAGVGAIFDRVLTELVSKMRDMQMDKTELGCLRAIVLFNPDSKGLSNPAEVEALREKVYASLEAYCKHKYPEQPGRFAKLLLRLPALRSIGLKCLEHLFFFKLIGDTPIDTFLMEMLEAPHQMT
Sequence of Estrogen-related receptor gamma (Homo sapiens) (P62508 whole entry, looked up, the tested form may be a part): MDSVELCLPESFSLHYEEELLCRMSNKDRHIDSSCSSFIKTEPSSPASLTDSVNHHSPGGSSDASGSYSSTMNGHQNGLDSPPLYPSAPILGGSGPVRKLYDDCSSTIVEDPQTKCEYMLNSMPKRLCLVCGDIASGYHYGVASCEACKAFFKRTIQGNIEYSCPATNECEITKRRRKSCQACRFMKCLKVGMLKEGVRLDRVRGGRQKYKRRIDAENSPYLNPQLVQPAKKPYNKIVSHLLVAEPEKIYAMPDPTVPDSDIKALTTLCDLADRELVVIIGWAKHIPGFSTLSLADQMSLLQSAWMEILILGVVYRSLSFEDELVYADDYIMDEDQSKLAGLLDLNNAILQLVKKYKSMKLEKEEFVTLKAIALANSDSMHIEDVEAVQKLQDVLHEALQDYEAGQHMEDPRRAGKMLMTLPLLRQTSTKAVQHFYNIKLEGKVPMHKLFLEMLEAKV
Sequence of Steroid hormone receptor ERR1 (Homo sapiens) (P11474 whole entry, looked up, the tested form may be a part): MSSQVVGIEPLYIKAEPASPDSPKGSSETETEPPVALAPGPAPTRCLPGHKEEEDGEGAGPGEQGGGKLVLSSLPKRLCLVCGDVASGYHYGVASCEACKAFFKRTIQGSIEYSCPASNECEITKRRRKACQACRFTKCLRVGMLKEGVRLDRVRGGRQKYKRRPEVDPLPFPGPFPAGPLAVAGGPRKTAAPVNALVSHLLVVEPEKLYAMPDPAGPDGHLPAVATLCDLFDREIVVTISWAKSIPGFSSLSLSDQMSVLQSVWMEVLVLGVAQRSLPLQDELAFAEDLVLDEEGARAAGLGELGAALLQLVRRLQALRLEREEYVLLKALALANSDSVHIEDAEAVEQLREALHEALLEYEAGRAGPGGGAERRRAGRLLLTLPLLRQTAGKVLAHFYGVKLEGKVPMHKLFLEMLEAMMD

The term AC50 denotes the concentration at which the activity in the assay is half-maximal. Consider `O=[N+]([O-])c1cc(C(F)(F)F)c(Cl)c([N+](=O)[O-])c1Cl`, for which the compound was classed as inactive in [1] and in assay [4]. For the same compound, the concentration at half-maximal activity (AC50) was 14.6 µM (active) in assay [2] and 53.3 µM (active) in assay [3].
`S=c1[nH]c2ccccc2[nH]1`: the call in assay [5] and in assay [6] was inactive.
With `C=Cc1cccc(CCl)c1`, the compound was called inactive in assay [1] and in [4].
In the case of `CNC(=N[N+](=O)[O-])NCC1CCOC1` (configuration not stated), the result in assay [3], in assay [7], in assay [8], in assay [9], in assay [10] and in assay [11] was inactive. For the same compound, the compound was classed as inactive in [12] and in assay [13].
`Cc1ccc(N(SC(F)(Cl)Cl)S(=O)(=O)N(C)C)cc1`: the compound was called inactive in assay [5], in [6] and in assay [14].
As for `CCc1cc(C)cc(CC)c1-c1c(OC(=O)C(C)(C)C)n2n(c1=O)CCOCC2`, the outcome in [1], in assay [17], in assay [18], in [19] and in [13] was inactive. Besides, the AC50 in assay [15] is 4 µM (active); in assay [16] it was 20 µM (active).
In the case of `C=CCO`, the call in assay [9], in assay [10] and in [11] was inactive.
For `CCC(=O)c1ccc(Cl)cc1`, the call in assay [4], in assay [7], in [8], in [9], in assay [10] and in assay [20] was inactive. Further, the result in assay [11] was inactive.
For `c1ccc(Nc2ccc3ccccc3c2)cc1`, the AC50 in [1] is 8.6 µM (active); in [2], 4.65 µM (active); in [15], 20 µM (active); in [17], 30.6 µM (active); in assay [18], 30.7 µM (active); in [19], 8.69 µM (active). Further, the compound was called inactive in assay [5], in [3], in assay [16] and in [4].
`CCCCCCCCCCCC#N`: the compound was classed as inactive in assay [3], in assay [17], in [4] and in assay [19]. Besides, the half-maximal activity concentration (AC50) in assay [15] was 37.8 µM (active); in [16], 27.5 µM (active); in assay [18] it was 20.6 µM (active).
Turning to `CSc1nc(N=[N+]=[N-])nc(NC(C)C)n1`, the call in assay [1], in [2] and in assay [4] was inactive.
Take `C=COCCCl`: the compound was classed as inactive in assay [1], in [5], in assay [6], in assay [3], in [4] and in [13]. For the same compound, in [14], the compound was classed as inactive.
As to `CCOC(=O)C1OC1(C)c1ccccc1` (configuration not stated), the outcome in [7], in assay [9], in assay [10], in assay [20] and in [11] was inactive. Also, the AC50 in assay [8] was 37.3 µM (active).
Turning to `C[N+](C)(C)CC(=O)O`, the call in [1], in assay [2], in assay [13] and in [14] was inactive.
Take `O=S(=O)(O)OOS(=O)(=O)O`: the result in assay [4], in assay [7], in [8], in [9], in assay [20] and in assay [11] was inactive. For the same compound, in [12], the result was inactive.
`CC(C)C(=O)Cl`: the result in assay [6] and in [3] was inactive.
